Experimental data published in the supplement of paper PMC6555819.

Tests used:
Assay in all cases: PBM binding z-score (relative to random genomic background probes); higher = stronger binding; sequences stand for … in GC…GCGATTGACAGCGTAGAATGAAGG
[1] = test system: RARb homodimer (NR concentration 270 nM)
Method in brief: (§1)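 For binding z-scores, the reference was random background probes on custom Agilent 4×180K protein-binding microarrays. These arrays were incubated 1 h with ligand-free nuclear receptor dimers in PBS pH 7.4, 2% milk, 0.02% Triton X-100, 1 mM DTT, 0.2 mg/mL BSA and 0.4 mg/ml salmon testes DNA. Fluorescence was scanned after antibody detection of each partner (one per run) and regression-normalized.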

[2] = test system: RARg:RXRa (NR concentration 270 nM, RXRa partner concentration 90 nM)
Method in brief: as §1

[3] = test system: RARg homodimer (NR concentration 270 nM)
Method in brief: as §1

[4] = test system: RXRa DBDmut IVT, anti-RXR (DBD mutation: RXRa K156A/R161A, NR concentration 90 nM)
Method in brief: as §1

[5] = test system: RXRa homodimer (NR concentration 180 nM)
Method in brief: as §1

[6] = test system: THRa:RXRa (NR concentration 90 nM, RXRa partner concentration 90 nM)
Method in brief: as §1

[7] = test system: THRa homodimer (NR concentration 90 nM)
Method in brief: as §1

[8] = test system: VDR homodimer (NR concentration 270 nM)
Method in brief: as §1

Sequence | PBM binding z-score [1] | PBM binding z-score [2] | PBM binding z-score [3] | PBM binding z-score [4] | PBM binding z-score [5] | PBM binding z-score [6] | PBM binding z-score [7] | PBM binding z-score [8]
TCTGCTAGGTCAGTTGGTCAGCTGACGAGCTGCC | 2.33 | 2.98 | 4.14 | 0.382 | 0.854 | 1.31 | -0.308 | -1.1
ATCTCTAGGTAAAGATAGTTCAGTTAATGCAAAT | 1.19 | 0.937 | 0.915 | 0.536 | 0.419 | 1.27 | 0.471 | 0.927
TCTTGAAGATCAAAGGTTAAGAAAGCCGAAGCCT | 1.32 | 2.04 | 0.685 | 0.731 | 3.74 | 1.37 | -0.659 | -0.364
GCATTTAGGTAATACAAGGTGAAAGTCCGATTGT | 1.06 | 0.319 | 0.48 | 0.617 | 0.375 | 3.89 | 1.59 | 0.0936
CCTAACGGGTCAAGGTTATAGCACGGGTGGTACG | 3.19 | 4.47 | 4.4 | 0.639 | 4.35 | 2.8 | 0.625 | 1.37
CAAACTACGTCACGAAAGGTCAAAGTCGAATGAC | 4.48 | 5.61 | 5.12 | 1.05 | 6.68 | 3.93 | 1.11 | 2.66
TCAAGTAGGTTAGGGGCATTCAGAATGGCGTCGA | 1.23 | 0.789 | 0.56 | 1.29 | 1.08 | 1.45 | 0.575 | 1.48
CCTGCTGGGCCAAAGGTCATTGATTCCAATGCTC | 4.53 | 5.82 | 4.91 | 1.48 | 6.37 | 3.2 | 0.638 | 2.24
ACAGAAAGGTGAGTGAAGGTAACTCAGCTGGACG | 1.15 | 1.58 | 1.59 | -0.371 | 1.28 | 2.58 | -0.361 | -0.509
CCTCGGAGTACAGAAGGTCAGAGCTGTCCGCTTT | 3.15 | 2.77 | 2.95 | 0.9 | 2.37 | 2.3 | 0.111 | 0.59
TCTGCTTGGTCAGTTGGTCAGCTAACGAGCTGCC | 0.226 | -0.172 | -0.0396 | -0.00109 | -0.439 | -0.465 | -0.841 | -1.2
TGTCACAGTTCAAAGGTAACGTAAGTATCCACAC | 1.81 | 3.57 | 2.54 | 2.93 | 4.82 | 2.74 | -0.0814 | 2.33
ACCATTAGTTGACTTAGGGCAACCGATACGACGC | 1.34 | 0.733 | 0.851 | 0.744 | 0.478 | 1.61 | 0.915 | 0.163
CCTTACGGGTCACGAGGATATAGCACGACGAGCG | 3.37 | 5.53 | 5.26 | 0.944 | 6.1 | 3.16 | 0.656 | 0.89
CCTAGCAGGCCAGTCTGGGTCACTCAAGGCTTGA | 2.01 | 1.09 | 1.2 | -0.216 | 1.05 | 3.14 | 0.462 | -0.0969
ATACCAAGGTGATCGTGAGGTCGTCGATACTAAC | 1.61 | 2.45 | 0.868 | 0.301 | 1.56 | 3.52 | 2.54 | 1.95
AGTCACAGTTCAGGACGAGGTAACGTAAAGCACG | 1.66 | 2.48 | 1.95 | 1.31 | 1.28 | 3.34 | 1.84 | 0.905
TCTTGTAGATCAAAAGTTAAGAAAGCCGAAGCCT | -0.728 | 0.0681 | -0.147 | 0.742 | 0.126 | -0.34 | -1.33 | -0.181
CCGAGTAGGTTATGGGGCTTTCAGGCAACGGTGA | 0.416 | 0.0177 | 0.1 | -0.273 | 0.293 | 0.519 | 0.657 | 0.00532
GGAACGAGGGCAAGTTGATAGCCGAGTTTGATGG | 1.56 | 1.84 | 2.12 | 2.37 | 0.956 | 1.22 | -0.266 | 1.92
ATTACAGGGTCACTAGGCCAGAGTAGGTACGAAT | 3.38 | 5.4 | 5.25 | 2.67 | 5.24 | 3.48 | 1.5 | 2.93
GATACAGGGCCAAGGCCAGAGTACGCGTATTGAT | 0.738 | 0.109 | 0.599 | -0.254 | 0.197 | -0.171 | -0.281 | -0.147
ATCTCTAGATAAGACTCAGTTCAGTGAAGAACGC | 0.0113 | -0.0447 | 0.323 | 0.327 | -0.154 | 0.116 | -0.107 | 1.02
CCTACTGGGCCATTCAGAGGTCATTGGTCATATG | 4.14 | 4.18 | 2.64 | 0.884 | 3.6 | 3.14 | 1.34 | 3.34
TCATATAGGCAAAGGTGAAAGTCGAACGATATGA | 1.42 | 1.59 | 1.08 | 0.694 | 2.3 | 1.22 | -0.37 | -0.123
CGTCCAAGGTCAATACTAGGTCAGTGAAAGCATT | 5.1 | 6.92 | 6.34 | 3.51 | 4.84 | 4.42 | 3 | 2.44
CCTACTGGGCCAAAAAGGTCATTGACGCCGATAA | 4.4 | 4.59 | 4.36 | 0.774 | 4.9 | 3.02 | 0.658 | 2.4
TATGCAGGGTCAAAGGCCAGAGTACGAATGTCGA | 3.43 | 5.45 | 4.89 | 2.39 | 6.81 | 3.45 | 0.361 | 2.66
